Calls of active or inactive are those of the source.

5 molecules from PubChem BioAssay can be followed below.

Test [1] relates to Plasmodium falciparum Sir2 (PF13_0152, Sir2A). In words: Plasmodium falciparum Sir2A binding compounds – biochemical, small-molecule microarray, 635 nm fluorescence, primary screen (AID 1098).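 Note: score merges spot fluorescence intensity with its signal-to-noise ratio.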 The following applies: fluorescence 635 nm, higher = more signal.
Test [2] in a line: probe aDKK1 binding to arrayed compounds – biochemical, biotinylated probe, 635/667 nm fluorescence, primary screen (AID 1099).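 Note: score merges 667nm spot fluorescence with signal to noise across triplicate slides.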 The following applies: small-molecule microarray, higher = more signal.
Test [3] can be described thus: probe aCHRDL2 binding to arrayed compounds – biochemical, biotinylated probe, 635/667 nm fluorescence, primary screen (AID 1100). The following applies: small-molecule microarray, higher = more signal.
The nature of test [4]: change in splice reporter luminescence, either direction, cell-based, HEK293, spliceosome inhibition project, primary screen (AID 1101).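 Note: HEK293 cells carrying a splicing-competent luciferase reporter gene; test concentration not given here.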 The following applies: HEK293 splicing luciferase reporter, 24 h, higher = more signal, called active from +8 up or from −8 down.
For test [5], the target named is Fibroblast growth factor 10 (Homo sapiens) (UniProt O15520). In words: compounds binding fibroblast growth factor 10 – biochemical, small-molecule microarray, 635 nm fluorescence, primary screen (AID 1102). The following applies: FGF10 binding, fluorescence 635 nm, higher = more signal.
Test [6] concerns glycogen synthase kinase-3 (GSK3A per assay name; protocol says GSK3B). In words: compounds binding glycogen synthase kinase-3 – biochemical, small-molecule microarray, 635 nm fluorescence, GSK3A, primary screen (AID 1103). Note: the record names both GSK3A and GSK3B. The following applies: fluorescence 635 nm, higher = more signal.
Test [7] concerns the target Epidermal growth factor receptor (Homo sapiens) (UniProt P00533). The test can be described thus: compounds binding epidermal growth factor receptor – biochemical, small-molecule microarray, 635 nm fluorescence, primary screen (AID 1104).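 Note: score merges 667 nm emission intensity with spot signal to noise over triplicate slides.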 The following applies: EGFR binding, higher = more signal.
The target in test [8] is Follistatin-related protein 3 (Homo sapiens) (UniProt O95633). The test can be described thus: compounds binding follistatin-related protein 3 – biochemical, small-molecule microarray, 635 nm fluorescence, primary screen (AID 1105).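 Note: score merges emission near 667 nm and signal to noise per printed spot across three slides.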 The following applies: FSTL3 binding, higher = more signal.
Test [9] concerns the target Dickkopf-related protein 1 (Homo sapiens) (UniProt O94907). In words: small molecules binding DKK1 protein – biochemical, small-molecule microarray, 635 nm fluorescence scan, primary screen (AID 1106).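 Note: score merges emission near 667 nm with signal to noise over three replicate slides.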 The following applies: higher = more signal.
Test [10] has as its system Inhibin beta A chain (activin A). In words: small molecules binding activin A – biochemical, small-molecule microarray, 635 nm fluorescence scan, primary screen (AID 1107).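 Note: mouse activin A protein probed at 4.33 µg/mL on printed slides; score merges bound-protein fluorescence near 667 nm with spot signal-to-noise.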 The following applies: INHBA, higher = more signal.
For test [11], the system named is Human papillomavirus type 1a protein E7 (residues 44-93). The test can be described thus: small molecules binding HPV E7 44-93 – biochemical, small-molecule microarray, residues 44-93, 635 nm fluorescence, primary screen (AID 1108).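 Note: E7 fragment applied at 1 µg/mL in TBST for 1 h at 4 C; score combines spot fluorescence with its signal to noise ratio.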 The following applies: fluorescence 635 nm, higher = more signal.
Test [12] can be described thus: hepatitis C replication reporter changes, two-sided – Huh7 cells, luciferase reporter, HCV replication inhibitor project, primary screen (AID 1109).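 Note: huh7 hepatoma cells harbouring a luciferase neomycin HCV replicon reporter; luciferase luminescence as measure of HCV replicon replication; test concentration not given here.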 The following applies: Huh7 HCV replicon luciferase reporter, 48 h; higher = more signal. On the technique in general: In a reporter assay the amount or activity of a reporter protein is the signal.
For test [13], the target named is Left-right determination factor 2 (Homo sapiens) (UniProt O00292). The test can be described thus: small molecules binding LEFTY2 protein – biochemical, small-molecule microarray, 635 nm fluorescence scan, primary screen (AID 1110). The following applies: higher = more signal.
For test [14], the target named is Calmodulin-1 (Homo sapiens) (UniProt P0DP23). The test can be described thus: small molecules binding calmodulin-1 with EGTA – biochemical, small-molecule microarray, Cy5-labelled CALM1, profiling panel (AID 1111).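 Note: labelled calmodulin applied in Tris saline Tween buffer holding calcium plus EGTA and DTT.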 The following applies: Cy5-CALM1 binding fluorescence, higher = more signal.
For test [15] the target is unchanged. The test can be described thus: small molecules binding Ca-loaded calmodulin-1 – biochemical, small-molecule microarray, Cy5-labelled CALM1, plus calcium, artefact control for SMM control-protein annotation, profiling panel (AID 1112).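 Note: score merges spot fluorescence with signal to noise from triplicate slides.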 The following applies: Cy5-CALM1 binding fluorescence, higher = more signal.
The nature of test [16]: probe aWnt5a binding to arrayed compounds – biochemical, biotinylated probe, 635/667 nm fluorescence, primary screen (AID 1113).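 Note: score merges 667 nm fluorescence intensity with signal-to-noise per printed feature.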 The following applies: small-molecule microarray, higher = more signal.
Test [17] can be described thus: probe aShh binding to arrayed compounds – biochemical, biotinylated probe, 635/667 nm fluorescence, primary screen (AID 1114).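 Note: probe is biotin-labelled aShh protein from a stem cell growth factor screen; measures binding of labelled protein to compounds printed on the slide; score merges feature fluorescence at 667 nm with signal-to-noise.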 The following applies: small-molecule microarray, higher = more signal.
The nature of test [18]: probe aNog binding to arrayed compounds – biochemical, biotinylated probe, 635/667 nm fluorescence, primary screen (AID 1115).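 Note: probe is biotinylated aNog protein used at 0.15 µg/mL for 1 h at 4 C; z-score combines 667 nm fluorescence of each spot with its signal to noise.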 The following applies: small-molecule microarray, higher = more signal.
The target of test [19] is Torsin-1A-interacting protein 1 (Homo sapiens) (UniProt Q5JTV8). The test can be described thus: compound microarray binding of lysate hLAP1 – cell lysate, small-molecule microarray, COS7 lysate, 635/667 nm fluorescence, primary screen (AID 1116). The following applies: 635 nm fluorescence, higher = more signal.
Test [20] has as its target Alpha-bungarotoxin (Bungarus multicinctus) (UniProt P60615). In words: compounds binding labelled alpha-BTX control protein – biochemical, small-molecule microarray, Alexa647 label, 635/667 nm fluorescence, artefact control for SMM control protein annotation, profiling panel (AID 1117). The following applies: alpha-BTX-A647 binding fluorescence, higher = more signal.

Chain of Follistatin-related protein 3 (Homo sapiens) (O95633 whole entry, looked up): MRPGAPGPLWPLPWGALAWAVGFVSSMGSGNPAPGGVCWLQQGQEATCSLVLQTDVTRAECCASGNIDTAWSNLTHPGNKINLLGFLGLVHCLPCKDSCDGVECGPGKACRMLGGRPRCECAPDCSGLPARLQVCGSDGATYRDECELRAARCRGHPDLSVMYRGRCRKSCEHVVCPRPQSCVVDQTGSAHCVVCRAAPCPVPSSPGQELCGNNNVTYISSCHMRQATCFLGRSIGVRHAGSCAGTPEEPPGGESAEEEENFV
Chain of Left-right determination factor 2 (Homo sapiens) (O00292 whole entry, looked up): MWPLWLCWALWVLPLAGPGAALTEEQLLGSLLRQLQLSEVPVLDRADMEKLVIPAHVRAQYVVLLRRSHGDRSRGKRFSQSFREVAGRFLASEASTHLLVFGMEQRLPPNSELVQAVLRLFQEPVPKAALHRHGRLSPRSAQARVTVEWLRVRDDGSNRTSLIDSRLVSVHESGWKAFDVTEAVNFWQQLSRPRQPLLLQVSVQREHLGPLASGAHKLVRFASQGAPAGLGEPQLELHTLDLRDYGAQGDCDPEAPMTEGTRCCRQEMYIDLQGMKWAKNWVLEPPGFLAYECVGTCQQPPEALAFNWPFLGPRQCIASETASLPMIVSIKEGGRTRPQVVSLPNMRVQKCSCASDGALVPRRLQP
Chain of Torsin-1A-interacting protein 1 (Homo sapiens) (Q5JTV8 whole entry, looked up): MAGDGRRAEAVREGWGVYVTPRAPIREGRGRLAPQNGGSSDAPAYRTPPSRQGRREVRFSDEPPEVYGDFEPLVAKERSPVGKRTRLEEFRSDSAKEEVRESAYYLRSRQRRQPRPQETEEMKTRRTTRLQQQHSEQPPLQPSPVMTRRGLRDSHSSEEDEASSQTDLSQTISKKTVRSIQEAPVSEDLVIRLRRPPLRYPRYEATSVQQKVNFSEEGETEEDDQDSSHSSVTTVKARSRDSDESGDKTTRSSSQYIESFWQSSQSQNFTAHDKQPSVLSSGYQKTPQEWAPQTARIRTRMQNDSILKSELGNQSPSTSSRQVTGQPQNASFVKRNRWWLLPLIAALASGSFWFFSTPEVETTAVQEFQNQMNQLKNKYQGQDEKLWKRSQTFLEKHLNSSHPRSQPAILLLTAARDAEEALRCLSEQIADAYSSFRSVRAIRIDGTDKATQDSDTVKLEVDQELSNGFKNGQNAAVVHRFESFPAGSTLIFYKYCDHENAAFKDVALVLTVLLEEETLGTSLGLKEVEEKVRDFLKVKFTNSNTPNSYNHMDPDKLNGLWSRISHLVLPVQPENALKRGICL
Chain of Fibroblast growth factor 10 (Homo sapiens) (O15520 whole entry, looked up): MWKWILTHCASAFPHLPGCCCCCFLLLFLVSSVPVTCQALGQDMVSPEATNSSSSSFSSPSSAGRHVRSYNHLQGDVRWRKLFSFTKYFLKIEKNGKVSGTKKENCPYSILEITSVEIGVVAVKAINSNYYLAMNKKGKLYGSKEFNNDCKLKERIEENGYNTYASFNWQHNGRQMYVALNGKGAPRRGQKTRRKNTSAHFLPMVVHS
Chain of Alpha-bungarotoxin (Bungarus multicinctus) (P60615 whole entry, looked up): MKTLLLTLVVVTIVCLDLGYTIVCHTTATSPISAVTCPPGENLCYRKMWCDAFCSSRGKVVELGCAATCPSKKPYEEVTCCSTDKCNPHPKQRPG
Chain of Dickkopf-related protein 1 (Homo sapiens) (O94907 whole entry, looked up): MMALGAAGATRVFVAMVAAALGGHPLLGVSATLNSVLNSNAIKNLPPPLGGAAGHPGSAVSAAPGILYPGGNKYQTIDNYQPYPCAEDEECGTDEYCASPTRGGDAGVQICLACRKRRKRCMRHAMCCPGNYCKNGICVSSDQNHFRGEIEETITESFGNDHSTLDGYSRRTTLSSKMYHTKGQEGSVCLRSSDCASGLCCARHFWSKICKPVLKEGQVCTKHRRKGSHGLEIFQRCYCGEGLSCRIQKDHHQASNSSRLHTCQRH
Chain of Epidermal growth factor receptor (Homo sapiens) (P00533 whole entry, looked up): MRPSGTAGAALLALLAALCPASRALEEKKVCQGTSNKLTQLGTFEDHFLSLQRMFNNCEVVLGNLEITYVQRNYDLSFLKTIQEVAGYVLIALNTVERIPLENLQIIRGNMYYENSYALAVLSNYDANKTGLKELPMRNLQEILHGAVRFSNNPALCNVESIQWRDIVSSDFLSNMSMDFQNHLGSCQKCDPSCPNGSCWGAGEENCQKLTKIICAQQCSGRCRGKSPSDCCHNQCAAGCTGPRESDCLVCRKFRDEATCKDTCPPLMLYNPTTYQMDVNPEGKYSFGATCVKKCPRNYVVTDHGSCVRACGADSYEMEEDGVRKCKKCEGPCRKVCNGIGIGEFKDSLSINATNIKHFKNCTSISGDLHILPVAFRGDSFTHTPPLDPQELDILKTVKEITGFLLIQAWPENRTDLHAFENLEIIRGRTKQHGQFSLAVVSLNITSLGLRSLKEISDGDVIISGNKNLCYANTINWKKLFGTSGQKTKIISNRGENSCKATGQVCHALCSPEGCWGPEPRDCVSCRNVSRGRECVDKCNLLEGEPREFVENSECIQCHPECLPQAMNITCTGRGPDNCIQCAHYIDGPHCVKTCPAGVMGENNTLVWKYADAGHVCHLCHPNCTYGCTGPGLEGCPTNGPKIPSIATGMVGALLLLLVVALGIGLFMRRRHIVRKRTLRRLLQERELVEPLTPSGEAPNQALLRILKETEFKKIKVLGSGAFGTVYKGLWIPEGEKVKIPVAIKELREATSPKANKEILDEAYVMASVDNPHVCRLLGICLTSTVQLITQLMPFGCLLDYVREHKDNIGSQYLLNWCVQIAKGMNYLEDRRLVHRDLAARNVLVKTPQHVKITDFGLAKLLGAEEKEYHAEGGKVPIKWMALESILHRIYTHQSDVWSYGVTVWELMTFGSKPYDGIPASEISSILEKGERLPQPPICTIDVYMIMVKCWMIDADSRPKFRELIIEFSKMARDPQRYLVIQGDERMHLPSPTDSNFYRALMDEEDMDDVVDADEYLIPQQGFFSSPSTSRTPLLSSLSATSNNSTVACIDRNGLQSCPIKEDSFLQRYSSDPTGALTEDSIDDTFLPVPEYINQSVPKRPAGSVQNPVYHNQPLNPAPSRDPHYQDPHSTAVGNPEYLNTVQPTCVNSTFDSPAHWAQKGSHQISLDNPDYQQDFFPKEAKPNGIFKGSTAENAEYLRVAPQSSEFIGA

Regarding `O=C1O[C@@H](c2ccccc2)[C@@H](c2ccccc2)N2[C@@H](c3ccc(O)cc3)[C@]3(C(=O)Nc4ccc(C#CC5(O)CCCCCC5)cc43)[C@@H](C(=O)N3CCCCCCC3)[C@H]12`, the composite z-score amounted to 1.99 in test [1]; 2.61 in test [2]; 1.26 in test [3]; 1.51 in test [5]; 1.38 in [6]; 1.83 in [7]. Moreover, the composite z-score was 1.53 in test [8]; 2.49 in test [9]; 1.86 in test [10]; 1.48 in test [11]; 1.43 in [13]; 2.6 in test [14]. Besides, the composite z-score in test [15] turned out to be 1.61; in test [16] it was 1.45; in test [17], 2.73; in test [18], 3.67; in test [19], 4.7; in test [20] it was 3.03. The z-score in [4] is -0.612 (inactive); in [12], -1.29.

For the molecule `CC(C)N1CC=CC23O[C@@H]4C=CCOC(=O)[C@@H]4[C@H]2C(=O)N(CCO)[C@@H]3C1=O` (stereo not given in full), the composite z-score in test [1] is 1.58; in test [2], -0.256; in [3], 0.651; in [5], -1.61; in test [6], -0.897; in [7] it was -0.859. The composite z-score in test [8] is -0.447; in [9], -1.61; in test [10] it was -0.223; in test [11], 0.723; in test [13] it was -1.65; in test [14] it was -0.248. Further, the composite z-score in test [15] was 0.641; in test [16], -0.206; in test [17], -0.11; in test [18], -0.178; in test [19], 0.0566; in test [20], -1.15. Also, the z-score in test [4] is -0.262 (inactive); in [12], -0.0497.

In the case of `Cc1cc(C)cc(N2C(=O)CS(=O)(=O)C2c2cccc([N+](=O)[O-])c2)c1` (stereo not given), the composite z-score in test [1] was 0.195; in [2], 0.734; in test [3] it was 0.788; in test [5] it was 0.612; in test [6] it was 0.124; in test [7] it was 0.518. The composite z-score was 0.366 in [8]; 0.122 in [9]; 0.826 in test [10]; -0.489 in [11]; 0.39 in [13]; 1.47 in [14]. Besides, the composite z-score is 0.395 in test [15]; -0.15 in [16]; 0.108 in test [17]; 0.549 in test [18]; 1.23 in test [19]; 1.25 in [20]. The z-score was -0.352 (inactive) in test [4] and -0.0865 in [12].

Turning to `COC(=O)[C@@]1(Cc2ccccc2)N=C(c2ccc(OCCCO)cc2)O[C@H]1c1ccccc1N=[N+]=[N-]`, the composite z-score is 1.38 in test [1]; 0.0861 in test [2]; 0.657 in [3]; 0.883 in test [5]; 0.887 in [6]; -0.003 in test [7]. Also, the composite z-score was 0.848 in test [8]; 0.425 in [9]; 1.23 in test [10]; 1.33 in [11]; 0.241 in test [13]; -0.203 in [14]. In addition, the composite z-score is -1.07 in test [15]; -0.0405 in [16]; 0.297 in test [17]; 0.781 in test [18]; 2.83 in test [19]; 0.778 in [20]. Besides, the z-score in test [4] was -0.384 (inactive); in [12], -0.749.

Take `CCCNC(=O)[C@@]1(c2ccc([N+](=O)[O-])cc2)CC(=O)N(CC23CC4CC(CC(C4)C2)C3)[C@@H]1c1ccc(CO)cc1`: the composite z-score is 0.814 in [1]; 0.644 in test [2]; -0.0905 in test [3]; 0.425 in test [5]; 0.108 in test [6]; 0.533 in [7]. Moreover, the composite z-score is 1.34 in test [8]; 0.138 in [9]; -0.247 in test [10]; 0.914 in test [11]; 0.421 in test [13]; -0.865 in [14]. Moreover, the composite z-score in test [15] was -0.827; in test [16], 0.0004; in test [17], -0.569; in [18] it was 0.0278; in [19] it was -0.303; in test [20], 1.01. The z-score in test [4] is 0.228 (inactive); in test [12] it was -2.86.
